The panel holds about 79,000 compounds, 15% with a hit somewhere; the sample as a whole holds those more often. Active and inactive are the calls of the source. Rule as the data show it: active = growth inhibition above about 70%; inactive = the rest.
Assays:
[1] = NCI Yeast Anticancer Drug Screen. Data for the rad52 strain (AID 147);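 also: 0% = growth of vehicle-treated control cultures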; conditions: S. cerevisiae rad52 mutant growth inhibition, active compounds read high
Summary of the method: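 Yeast strain carrying a DNA damage repair alteration was exposed to test compounds. Growth inhibition was measured relative to vehicle-treated controls.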

[2] = NCI Yeast Anticancer Drug Screen. Data for the wt1 strain (AID 149);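 also: 0% = growth of vehicle-treated wt1 cultures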; conditions: S. cerevisiae wt1 strain (SPY 50644) growth inhibition, active compounds read high
Summary of the method: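 The wt1 strain was treated with compounds, and growth was compared with vehicle-treated cultures to give inhibition.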

[3] = NCI Yeast Anticancer Drug Screen. Data for the rad50EPP+ strain (AID 151);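 also: 0% = growth of vehicle-treated control cultures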; conditions: S. cerevisiae rad50 mutant strain, active compounds read high
Summary of the method: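 Yeast strain carrying rad50 alteration (rad50EPP+) exposed to compounds; growth inhibition measured relative to vehicle-treated controls.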

[4] = NCI Yeast Anticancer Drug Screen. Data for the mgt1 strain (AID 153); conditions: S. cerevisiae mgt1 mutant growth inhibition, active compounds read high
Summary of the method: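 Yeast mgt1 strain (DNA repair/cell-cycle alteration panel) exposed to compounds; growth inhibition measured relative to vehicle-treated controls.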

[5] = NCI Yeast Anticancer Drug Screen. Data for the rad50 strain (AID 155);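 also: 0% = growth of vehicle-only cultures of the same strain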; conditions: S. cerevisiae rad50 strain growth inhibition, active compounds read high
Summary of the method: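 Cells are treated with compound, grown, and their growth is then scored against vehicle-only cultures of the same repair-deficient yeast strain.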

[6] = NCI Yeast Anticancer Drug Screen. Data for the mec2-1 strain (AID 157); conditions: S. cerevisiae mec2-1 strain, active compounds read high
Summary of the method: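 mec2-1 yeast strain, carrying an alteration in DNA damage repair or cell cycle control, was exposed to compounds; growth inhibition was measured relative to vehicle-treated controls.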

[7] = NCI Yeast Anticancer Drug Screen. Data for the rad14 strain (AID 159);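 also: 0% = growth of vehicle-treated control cultures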; conditions: S. cerevisiae rad14 strain growth inhibition, active compounds read high
Summary of the method: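 Readout: yeast growth inhibition, referenced to vehicle-only cultures. Strain bears a defined alteration in DNA damage repair.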

[8] = NCI Yeast Anticancer Drug Screen. Data for the CLN2oe strain (AID 163);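 also: 0% = growth of vehicle-only control cultures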; conditions: S. cerevisiae CLN2oe strain, active compounds read high
Summary of the method: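 Yeast cells carrying a defined cell-cycle control alteration were exposed to test compounds. Growth inhibition was scored against vehicle-treated control cultures.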

[9] = NCI Yeast Anticancer Drug Screen. Data for the cln2 rad14 strain (AID 165);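 also: 0% = growth equal to vehicle treated cultures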; conditions: S. cerevisiae cln2 rad14 strain, active compounds read high
Summary of the method: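 Yeast carrying cln2 and rad14 alterations (cell cycle control and DNA damage repair) were exposed to compounds. Growth inhibition was measured against vehicle-treated controls.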

[10] = NCI Yeast Anticancer Drug Screen. Data for the bub3 strain (AID 167); conditions: S. cerevisiae bub3 mutant strain, active compounds read high
Summary of the method: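 Part of a panel of yeast mutants defective in DNA damage repair or cell cycle regulation. Each strain is grown with compound, and inhibition is calculated relative to solvent-treated cultures.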

[11] = NCI Yeast Anticancer Drug Screen. Data for the wt2 strain (AID 169);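 also: 0% = growth of vehicle-treated yeast cultures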; conditions: S. cerevisiae wt2 strain growth inhibition, active compounds read high
Summary of the method: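 Yeast cells were exposed to test compounds, and growth inhibition was measured relative to vehicle-treated controls.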

[12] = NCI Yeast Anticancer Drug Screen. Data for the mlh1 strain (AID 171);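 also: 0% = growth of vehicle-treated control cultures of the same strain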; conditions: S. cerevisiae mlh1 strain growth inhibition, active compounds read high
Summary of the method: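 Yeast carrying a defined genetic alteration in DNA damage repair or cell cycle control were exposed to test compounds. Growth inhibition was measured relative to vehicle-treated controls.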

[13] = NCI Yeast Anticancer Drug Screen. Data for the sgs1 strain (AID 173);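 also: 0% = growth of vehicle-only control cultures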; conditions: S. cerevisiae sgs1 mutant, active compounds read high
Summary of the method: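 Yeast mutant strains carrying defined defects in DNA damage repair or cell cycle control were exposed to test compounds. Growth inhibition was scored against vehicle-treated controls.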

[14] = NCI Yeast Anticancer Drug Screen. Data for the mlh1 rad18 strain (AID 175); conditions: S. cerevisiae mlh1 rad18 strain growth inhibition, active compounds read high
Summary of the method: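 Growth inhibition of the yeast strain was measured after compound exposure and expressed relative to vehicle-treated controls. The strain carries defined defects in DNA damage repair.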

[15] = NCI Yeast Anticancer Drug Screen. Data for the rad18 strain (AID 177); conditions: S. cerevisiae rad18 mutant growth inhibition, active compounds read high
Summary of the method: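 Yeast carrying a defined DNA damage repair alteration were exposed to compounds. Growth inhibition was expressed relative to vehicle-treated controls.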

[16] = at 5.0 µM (retest, dose inferred, filed as 0.5)
[17] = at 50.0 µM (retest, dose inferred, filed as 5.0)

Measured: growth inhibition

Cc1c2cccc(Sc3ccccc3)c2c2c3c(cccc13)[S+](c1ccccc1)C2 (stereo not given)
inactive: [1]; at 1.2 µM 13% | [1]; at 3.7 µM 41% | [2]; at 1.2 µM 8% | [2]; at 3.7 µM 19% | [3]; at 1.2 µM 4% | [3]; at 3.7 µM 12% | [3]; at 11.0 µM 39% | [4]; at 1.2 µM 5% | [4]; at 3.7 µM 4% | [5]; at 1.2 µM 25% | [5]; at 3.7 µM 69% | [5]; [16] 58% | [6]; at 1.2 µM 7% | [6]; at 3.7 µM 30% | [6]; [16] 28% | [7]; at 1.2 µM -1% | [7]; at 3.7 µM 17% | [8]; at 1.2 µM -3% | [8]; at 3.7 µM -1% | [9]; [16] 7% | [10]; at 1.2 µM -5% | [10]; at 3.7 µM 27% | [10]; [16] 16% | [11]; at 1.2 µM 6% | [11]; at 3.7 µM 25% | [12]; at 1.2 µM 0% | [12]; at 3.7 µM 22% | [13]; at 1.2 µM 10% | [13]; at 3.7 µM 40% | [14]; [16] 18% | [15]; at 1.2 µM 28% | [15]; at 3.7 µM 65%
active: [1]; at 11.0 µM 96% | [1]; at 33.0 µM 95% | [1]; at 100.0 µM 88% | [2]; at 11.0 µM 96% | [2]; at 33.0 µM 96% | [2]; at 100.0 µM 88% | [3]; at 33.0 µM 88% | [3]; at 100.0 µM 88% | [4]; at 11.0 µM 97% | [4]; at 33.0 µM 95% | [4]; at 100.0 µM 90% | [5]; at 11.0 µM 97% | [5]; at 33.0 µM 94% | [5]; [17] 97% | [5]; at 50.0 µM 90.9% | [5]; at 100.0 µM 82% | [6]; at 11.0 µM 98% | [6]; at 33.0 µM 95% | [6]; [17] 97% | [6]; at 50.0 µM 93.5% | [6]; at 100.0 µM 91% | [7]; at 11.0 µM 98% | [7]; at 33.0 µM 96% | [7]; at 100.0 µM 90% | [8]; at 11.0 µM 96% | [8]; at 33.0 µM 92% | [8]; at 100.0 µM 84% | [9]; [17] 96% | [9]; at 50.0 µM 93.4% | [10]; at 11.0 µM 97% | [10]; at 33.0 µM 94% | [10]; [17] 97% | [10]; at 50.0 µM 95.2% | [10]; at 100.0 µM 87% | [11]; at 11.0 µM 97% | [11]; at 33.0 µM 95% | [11]; at 100.0 µM 86% | [12]; at 11.0 µM 98% | [12]; at 33.0 µM 96% | [12]; at 100.0 µM 93% | [13]; at 11.0 µM 97% | [13]; at 33.0 µM 95% | [13]; at 100.0 µM 87% | [14]; [17] 97% | [14]; at 50.0 µM 93.3% | [15]; at 11.0 µM 97% | [15]; at 33.0 µM 95% | [15]; at 100.0 µM 83%
